# TRHR PAM: allosterically enhances the human TRH receptor; P34981; TRHR cells, fluo-8 calcium fluorescence, EC20 TRH enhancement; enhancement, % at 2 µM; 360,000 tested, 0.66% active; AID 493056; in the data active means enhancement above about 30%; further: 0% is about no effect
#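 TRHR-expressing cells loaded with fluo-8 calcium dye were read kinetically (ex 480/em 530) during compound addition, then stimulated with an EC20 of TRH (10 nM final). Enhancement of the Gq-mediated intracellular calcium response was scored.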
# TRHR ag: activates the human TRH receptor | TRHR cells, calcium flux fluo-8, FDSS agonist mode | 360,000 tested, 0.18% active | activation, % at 2 µM; in the data active means activation above about 30%; further: 0% is about no effect
#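 TRHR-expressing cells, plated overnight in medium with 10% serum, were loaded with fluo-8 calcium dye at room temperature. After a 10 s baseline, library compound was pin-added and calcium release was recorded kinetically (ex 480/em 530) as agonist response.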
# PTAP TSG101 blk: blocks PTAP/TSG101 interaction to inhibit HIV-1 budding | Fluorescence polarization, FITC-PTAP peptide / Tsg101 binding | 340,000 tested, under 10 active | Potency, µM (highest dose often 115 µM), for inactives: at the highest dose activity change, negative = inhibition, actives largely listed as inhibitors; active means well fitted inhibition curve with a large enough effect in the main read-out, with a control signal flat, not every such curve was filed as active; inconclusive means small, poorly fitted or top-dose-only effect, or effect the other way, or a change in a side signal; inactive means no such curve, though single readings can be large or run the other way; further: potency means the concentration at half of the fitted maximal effect; % of control where 0% means no effect
# Target sequence (Q99816 whole entry, looked up): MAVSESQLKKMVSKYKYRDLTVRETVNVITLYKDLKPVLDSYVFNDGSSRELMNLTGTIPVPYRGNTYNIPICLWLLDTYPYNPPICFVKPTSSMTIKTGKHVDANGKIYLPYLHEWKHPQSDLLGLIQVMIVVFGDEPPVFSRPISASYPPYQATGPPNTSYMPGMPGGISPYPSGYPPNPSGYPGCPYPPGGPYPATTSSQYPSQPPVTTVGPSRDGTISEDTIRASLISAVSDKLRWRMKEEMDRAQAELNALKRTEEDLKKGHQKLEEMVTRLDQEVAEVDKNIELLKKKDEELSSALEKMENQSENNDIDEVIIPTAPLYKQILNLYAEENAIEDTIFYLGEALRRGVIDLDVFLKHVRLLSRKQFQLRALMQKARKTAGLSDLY
#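 Fluorescence anisotropy tracks displacement of a FITC-tagged PTAP peptide (50 nM) from the Tsg101 binding domain (10 uM), following a 20 min room-temperature incubation at pH 7.5.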
# TRPML1 inh: human mucolipin-1 channel inhibition; TRPML1-inducible cells, Ca2+ dye fluorescence, FDSS; stronger effect = lower value; inhibition of EC80 agonist-evoked calcium signal; activity change, negative = inhibition, % (concentration not given with the values); AID 624415; 390,000 tested, 0.02% active; Q9GZU1; in the data active means activity change below about -50%; inconclusive means between about -30% and that limit;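 further: stimulus is agonist 54-4 at its EC80 concentration; on the % scale 0 is the no-effect control and ±100 the full control effect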
#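 Calcium fluorescence in TRPML1-DL cells induced overnight with Tet: a 110 s read after compound pin addition, then a 110 s antagonist read after challenge with 54-4 at 4 uM final (EC80).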
# TRPML1 ag: activates the human TRPML1 channel | Q9GZU1 | TRPML1-expressing cells, Ca2+ dye fluorescence, FDSS | activation, % (test concentration not listed) | 410,000 tested, 0.12% active | AID 624414; in the data active means activation above about 50%; inconclusive means mostly about 30% to 49%; further: 0% is about no effect
#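 Kinetic FDSS Ca2+ read in Tet-induced TRPML1-DL cells (ABD Ca8 dye plus quencher, 45-90 min RT loading): baseline, then compound, then 110 s agonist window; EC80 agonist 54-4 at 4uM final added afterwards for a 110 s antagonist window.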
# The depositor's hits bear a star; ? = inconclusive; . = no result given. Only some compounds are listed: those with a hit (about 0.81% of all), similar ones and a draw of the others.
SMILES,TRHR PAM,TRHR ag,PTAP TSG101 blk,TRPML1 inh,TRPML1 ag
O=C(C1=NN(c2ccccc2)C2C(=O)N(c3cccc(Cl)c3)C(=O)C12)c1ccccc1 (configuration not stated),6.6,41.2*,?,-5.2,?
Cc1nccc(-c2cc(-c3ccc(Cl)cc3Cl)no2)n1,32.8*,-0.3,-3.6%,9.3,-0.4
CC(C)C[C@H](NC(=O)N1CC(=O)Nc2ccccc21)C(=O)N[C@H](C(=O)O)c1ccccc1,32.7*,-0.1,-1.9%,.,.
O=C(CNS(=O)(=O)c1ccc2ccccc2c1)OCc1csc(-c2ccccc2)n1,2.4,1.2,0.0%,-11.0,1.2
COC(=O)c1sc2cc(C(F)(F)F)cnc2c1-c1ccccn1,31.0*,0.0,-4.9%,5.9,1.4
CC(C)(C)C1CCC(OCC(O)CN2CCN(Cc3ccccc3)CC2)CC1 (configuration not stated),31.5*,0.4,-5.0%,19.3,1.3
O=[N+]([O-])c1ccc(S(=O)(=O)Nc2nc3ccccc3nc2Nc2ccccc2)cc1,-5.4,0.3,-3.1%,-0.3,51.7*
O=C(O)c1ccc(S(=O)(=O)N(Cc2ccc(F)cc2)C2CCCCC2)cc1,37.9*,-0.5,-11.7%,3.5,1.1
COc1ccccc1N1C(=O)C2C(C(=O)c3ccccc3)=NN(c3ccc(C)cc3)C2C1=O (configuration not stated),-1.1,31.0*,?,4.5,16.8
Cc1cc(C)n(-c2nnc(Cl)c3ccccc23)n1,-14.2,0.1,-6.0%,-0.8,-0.2
O=C(CN1C(=O)c2ccccc2C1=O)NC1CCCCCC1,32.7*,0.4,-7.2%,-3.0,1.1
CCn1cnc2c(Nc3ccc(CCC(=O)N=C(N)N)cc3)nc(C#N)nc21,-0.1,-2.0,.,.,.
Cc1ccc(OCCCCN2CCCCC2)cc1,-5.6,0.6,-4.8%,19.1,-0.5
O=C(Nc1ccc(S(=O)(=O)Nc2ncccn2)cc1)C1CC(=O)N(c2ccccc2)C1 (configuration not stated),3.9,-0.4,-12.3%,10.2,-0.2
CCCCOC(=O)c1cc(Cl)c(O)c(OC)c1,39.8*,-1.0,0.8%,1.1,1.3
COc1ccc(CCNS(=O)(=O)c2ccc(N3CCCC3=O)cc2)cc1,.,.,-6.4%,-8.4,-0.5
Cc1ccccc1NC(=O)CCn1nc(-c2ccc(Cl)cc2)c2ccccc2c1=O,37.1*,-0.8,.,3.2,1.6
CCCCCNC(=O)c1c[nH]c2ccc(S(=O)(=O)N3CCC(C)CC3)cc2c1=O,1.2,0.1,.,-50.4*,1.4
Cc1ccnc2cc(Cl)c(Cl)cc12,.,.,.,.,-0.5
CN(C)c1ccc(/C=C2\C(=N)N3N=C(CC(=O)N4CCCCC4)SC3=NC2=O)cc1,0.6,30.6*,?,9.4,25.7
O=[N+]([O-])c1ccc(C(O)C23CN4CN(CN(C4)C2)C3)cc1 (configuration not stated),40.3*,-0.3,-2.2%,-20.1,0.1
COC(=O)/C=C(\C)NC(=O)c1ccc(F)cc1,34.4*,0.1,0.8%,-16.3,1.4
COc1ccccc1Cn1cc(C(=O)c2ccc(C)cc2)c(=O)c2cc(F)cc(F)c21,2.5,-0.2,.,-5.1,1.1
N=c1n(N)c2ccccc2n1CC(=O)c1ccc(Br)cc1,32.5*,-1.3,-5.3%,10.6,-0.1
O=C1CCC[C@@H]2CC(Nc3ccccc3)C[C@@H]3CCN1[C@H]23 (some centres not stated),.,.,.,.,-0.7
SMILES,TRHR PAM,TRHR ag,PTAP TSG101 blk,TRPML1 inh,TRPML1 ag
N#C/C(=N\O)c1nc2ccccc2s1,31.5*,0.5,-2.8%,0.5,-0.3
COc1cccc(C2CC(C(F)(F)F)n3ncc(C(=O)NCc4ccco4)c3N2)c1 (configuration not stated),32.0*,-1.5,-2.2%,3.9,1.1
COc1cc2c(NC3CCN(C(C)C)CC3)nc(N3CCCN(C)CC3)nc2cc1OCCCN1CCCC1,.,.,.,.,0.1
COc1cccc2c(=O)c3c(cnn3C)n(C)c12,-2.8,0.4,-2.9%,-5.8,-0.4
CC(=O)Nc1c(C)nn(-c2ccc([N+](=O)[O-])cc2)c1C,36.9*,0.0,0.0%,-10.6,-0.5
COc1ccc(Cl)cc1N(C)c1nc(N2CCN(S(=O)(=O)c3ccc(C)cc3)CC2)c2ccccc2n1,.,.,.,.,-0.5
COc1ccc(CCc2nc(-c3ccc(-n4cccc4)cc3)no2)cc1,8.8,0.9,3.4%,-4.6,1.1
CCOc1ccc(C(=O)Nc2cccc(-c3nc4cc(Cl)cc(Cl)c4o3)c2)cc1,34.9*,-0.5,.,8.1,-0.5
CCOC(=O)c1c(NC(=O)C2c3ccccc3Oc3ccccc32)sc(C(=O)N(CC)CC)c1C,5.7,1.2,0.0%,-15.4,0.1
Cn1c(SCC(=O)NCc2ccco2)nnc1-c1cccc(NC(=O)c2ccccc2)c1,.,.,.,.,-0.4
C1=Nc2ccccc2/C1=C/c1c[nH]c2ccccc12,.,.,.,.,1.8
Cc1ccc(N2CCN(C(=O)c3ccccc3)CC2)c(C)c1,0.4,0.9,-9.5%,24.3,2.0
CCN(CC)C(=O)c1sc(NC(=O)c2nc3ncccn3n2)c(C(=O)OC)c1C,32.0*,-1.2,.,-19.9,1.0
O=C(NCc1nnc(-c2cc3ccccc3[nH]2)o1)c1ccccc1,-4.6,-0.1,.,.,.
COc1ccc(CN2CC[C@H]3C=CC[C@@H](C(=O)NCc4cccnc4)[C@H]3C2=O)cc1OC,.,.,.,.,0.0
Cc1cc2c(s1)c1cnn(Cc3ccc(F)cc3Cl)c(=O)c1n2C,4.2,-0.1,.,.,.
COc1ccc(NC(=O)c2cc(=O)c3ccccc3o2)cn1,4.2,0.1,-8.0%,13.0,0.0
O=S(=O)(c1ccc2c(c1)OCCO2)N1CCN(S(=O)(=O)c2ccc3nc(Cl)c(Cl)nc3c2)CC1,0.6,-0.8,.,.,.
CCN(CC)c1ccccc1/C=C/[n+]1ccc(CCCCI)c2ccccc21,.,.,.,.,0.5
CCc1c(C)nc(SCC(N)=O)c(C#N)c1C,4.7,-0.2,-12.7%,0.5,0.2
Cc1ccccc1CSCC(=O)NC1CCCC1,-4.4,-0.3,-3.9%,34.4,-0.7
Cc1ccc(NC(=O)COc2ccccc2)cc1Cl,6.7,0.1,-3.6%,-5.3,-0.7
CC(C)C(OC(=O)CNC(=O)c1ccccc1)C(=O)Nc1cc(C(F)(F)F)ccc1Cl (configuration not stated),-5.9,0.9,.,.,.
COc1cc(Cl)c(CC(=O)NO)cc1OC,.,.,.,.,-0.6
COc1cccc(C(c2nnnn2CCc2ccccc2)N2CCN(c3ccccc3)CC2)c1OC (configuration not stated),-2.7,0.4,-3.7%,-9.1,87.7*
Nc1cccc2c1C(=O)N(C(=O)/C=C/c1cccc(F)c1)C2=O,30.9*,-0.1,-5.0%,0.9,-0.4
